We go through 37 compounds from PubChem BioAssay AID1274 (Emory University Molecular Libraries Screening Center, 2008).

Screen size: about 220,000 compounds; about 1,100 (0.5%) were called active. The full list was thinned out, with actives kept by preference. Unmarked numbers belong to inactive results.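 The calls were made as follows: active = inhibition above about 30% (limit read from the data); inactive = the rest.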

The target in the test is Neutrophil cytosol factor 1 (Homo sapiens) (UniProt P14598). The test can be described thus: p47phox/p22phox peptide binding inhibitors, primary screen, biochemical, uHTS, NADPH oxidase regulatory subunit (AID 1274).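 Also: 0% = p47phox with labelled peptide and 100% = labelled peptide alone.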 As to conditions: fluorescence polarization, 2 h, at 24.7 µM, active compounds read high. Background: Fluorescence polarisation rises when a labelled molecule tumbles more slowly, as on binding a larger partner.
Neutrophil cytosol factor 1 (Homo sapiens), sequence (P14598 whole entry, looked up): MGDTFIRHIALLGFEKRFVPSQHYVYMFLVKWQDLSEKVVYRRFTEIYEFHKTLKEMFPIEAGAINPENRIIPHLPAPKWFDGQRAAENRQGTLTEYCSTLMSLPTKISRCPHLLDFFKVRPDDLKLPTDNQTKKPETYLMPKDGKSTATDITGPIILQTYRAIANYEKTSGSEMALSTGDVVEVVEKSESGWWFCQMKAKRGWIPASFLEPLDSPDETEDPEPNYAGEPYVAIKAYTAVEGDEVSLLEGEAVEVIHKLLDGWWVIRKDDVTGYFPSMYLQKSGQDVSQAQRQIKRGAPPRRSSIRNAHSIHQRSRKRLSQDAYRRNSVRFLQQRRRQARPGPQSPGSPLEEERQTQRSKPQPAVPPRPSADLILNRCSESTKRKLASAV
As for `Cc1ccc2[nH]c3c(=O)n(Cc4ccccn4)cnc3c2c1`, the inhibition was -18.3%.

With `Cc1ccc(C)c2[nH]c(=O)c(CN(Cc3cccnc3)C(=S)NCc3ccco3)cc12`, the inhibition was 40.3% (active).

Regarding `COc1ccc2[nH]c3ccc(OC)cc3c2c1`, the inhibition is -9.23%. For `CCc1ccc(-c2nn(-c3ccccc3)cc2CSC(=N)N)cc1` the value was 51% (active); for `CCOC(=O)Cn1nnnc1C`, 6.81%; for `CC1CCC(NC(=O)c2ccc(N3CCCC3=O)cc2)CC1` (configuration not stated), -4.19%.

For the compound `CCOC(=O)N1CCC(NC(=O)C(NS(=O)(=O)c2ccc3c(c2)CCN3C(=O)CC)C(C)C)CC1` (configuration not stated), the inhibition is 2.67%. The figure for `COc1ccc(NC(=O)CCN2CCCC2)c(OC)c1` is -2.15%; for `C[C@@H]1CC[C@]2(O[C@@H](CCO)C[C@H](O)[C@H]2O)O1` it is 5.45%. The figure for `Cc1noc(C)c1-c1nc(CSc2ccc(Cl)cc2)no1` is -18.6%; for `Cc1cc(C)n(Cc2cnc(N3CCOCC3)s2)n1` it is -9.55%. The figure for `O=C(NN1C(=O)C2C(C1=O)C1C=CC2C12CC2)c1ccccc1Cl` (configuration not stated) is 43.4% (active); for `O=C(Cc1cccc2ccccc12)Nc1ccc2oc(-c3ccccc3)nc2c1` it is -10.3%; for `COc1ccc(/C=N/n2nnnc2N)cc1OC` it is 31.6% (active).

Take `COc1cccc(-n2c(SCC(=O)c3c[nH]c4ccccc34)nc3ccccc3c2=O)c1`: the inhibition was -14.5%. The figure for `CCN(C(=O)COC(=O)/C=C/c1nc2ccccc2s1)C1CCS(=O)(=O)C1` (configuration not stated) is -4.73%; for `COC(=O)Cc1c(O)ccn(Cc2cccc(C(F)(F)F)c2)c1=O` it is -10.6%. For `CC(C)=CCCC1(C)C=Cc2c(ccc3c2[nH]c2cc(O)c(C)cc23)O1` (configuration not stated) the value was -11.9%. For `Cc1nc2ncnn2c(C)c1CCC(=O)N1CCN(C(=O)c2ccco2)CC1` the value was 2.67%. With `O=C1N/C(=C/c2cccs2)C(=O)N1Cc1ccc(F)cc1`, the inhibition was -8.47%. Take `Cc1ccnc(-n2sc3ccccc3c2=O)n1`: the inhibition is 35% (active). `NC(N)=N/N=C/c1ccc(OCc2ccc(Cl)cc2Cl)cc1`: the inhibition was 103% (active). In the case of `COc1ccc(N2C(=O)CC(SC(C)C)C2=O)cc1` (configuration not stated), the inhibition is -5.28%. For `CC1Cc2ccccc2N1C(=O)CSc1nnc(C2CC2)n1C` (configuration not stated) the value was -12.6%. The figure for `COC(=O)c1sc(NC(=S)NC(=O)c2ccc(C)cc2)nc1C` is -24.1%; for `CC1CN(S(=O)(=O)c2ccc(C(=O)Nc3sccc3C(N)=O)cc2)CC(C)O1` (configuration not stated) it is -4.8%; for `COc1ccc(CN2CCOC2=O)cc1OC` it is -11.8%.

With `O=P(O)(CN1CCCCCC1)C1Cc2ccccc2C1`, the inhibition is -16.2%. The figure for `CC(C)Oc1ccc(CC(=O)NNC(=S)Nc2ccc(Br)cc2)cc1` is -4.65%; for `O=C(COC(=O)c1ccc(F)cc1F)Nc1ncccn1` it is -18.8%. Consider `COC(=O)c1sc(=S)n(-c2ccccc2)c1N`, for which the inhibition is 0.99%. For `O=C(c1cnn2ccccc12)N1CCc2ccccc21` the value was -1.85%. For `CCOC(=O)C1CCN(c2ncnc3c2c(-c2ccccc2)cn3-c2ccc(C)cc2)CC1` the value was -0.04%; for `COC(=O)[C@H](Cc1ccccc1)NC(=O)Nc1ccc(OC)cc1`, -13.5%. The figure for `COc1ccccc1OCCNC(=O)c1cc([N+](=O)[O-])cc([N+](=O)[O-])c1` is 5.08%. Consider `CCN(CC)CCCN=Cc1c(O)n(-c2ccc(C)cc2)c(=O)c2ccccc12`, for which the inhibition was 111% (active). The figure for `NC(=O)NC(=O)CSc1nc2cc([N+](=O)[O-])ccc2n1-c1cccc(C(F)(F)F)c1` is -1.12%.

The inhibition is the drop in the measured response relative to a control, in per cent.
